aSyn 5UTR act: Activators via SNCA 5'UTR binding, MLPCN. alpha-synuclein 5'UTR reporter, activators screen. activity score, % (tested at 7.5 µM), hits read low. 7.1% of 300,000 active. AID 1814; in the data active = activity score below about -60%
The depositor's hits bear a star. A selection follows.

SMILES	aSyn 5UTR act
COc1ccc(C(=O)Nc2ccc(C3CC3(Cl)Cl)cc2)cc1 (centres undefined)	-95*
Cc1nc(SCCC(=O)O)c2cc(-c3ccccc3)sc2n1	67
Cn1c(SCc2ccccc2)nnc1-c1ccco1	-120*
CCN1CCN(C(=O)c2cc(COc3ccc(C(C)=O)cc3OC)on2)CC1	-146*
Cc1nn2c(N)c(-c3ccccc3)cnc2c1-c1ccccc1	-131*
Cc1ccc(NC(=O)OCc2cc(-c3ccccc3)on2)cc1	-93*
CCOc1ccc(NC(=O)CN(c2ccc(OC)cc2)S(C)(=O)=O)cc1	-138*
Cc1cc(/C=C(\C#N)C(=O)NCC2CCCO2)c(C)n1-c1ccc(Cl)cc1 (centres undefined)	-267*
COc1ccc(S(=O)(=O)Oc2ccc3ccccc3c2)cc1	-93*
CC(=O)c1cccc(OCc2cc(C(=O)N3CCSCC3)no2)c1	-152*
c1ccn2cc(CSC3=NCCS3)nc2c1	-118*
COc1ccc2cc3c(N)c(C(=O)NCc4ccco4)sc3nc2c1	-192*
CCOC(=O)N1CCN(S(=O)(=O)c2ccc(C(=O)NNc3nc4cc(C)cc(C)c4s3)cc2)CC1	66
Fc1ccccc1Cn1nnc(-c2ccc3c(c2)OCO3)n1	-77*
CC(c1nccs1)N(C)C(=O)c1cn(Cc2cccc3ccccc23)nn1 (centres undefined)	-86*
Cc1nc(C)c(-c2csc(Nc3cccc(O)c3)n2)s1	-156*
O=C(Nc1ccc(O)cc1)c1ccc(NC(=O)c2cccs2)cc1	-70*
Clc1ccc(-c2cc3ccccc3[nH]2)cc1	-218*
N#Cc1nc(/C=C/c2ccccc2)oc1NCCCN1CCOCC1	-82*
Cc1ccc(/C=N/NC(=O)Nc2ccccc2)o1	-80*
COc1ncccc1-c1nnn(-c2ccccc2)n1	-156*
O=C(Nc1ccc(OC(F)(F)F)cc1)c1ccc2nccnc2c1	-112*
Cc1ccc(-n2c(C)nc3oc4ccccc4c(=O)c3c2=O)cc1	-241*
CCCCN1CCc2c([nH]c3ccccc23)C1=O	-128*
Cc1ccnc(NC(=S)NC(=O)/C=C/c2ccccc2)c1	-68*
SMILES	aSyn 5UTR act
O=C(/C=C/c1ccco1)NC(=S)Nc1ccccc1	-104*
COC(=O)N/N=C\c1ccc(-c2cc(Cl)c(Cl)cc2Cl)o1	54
CN(C(=O)Nc1ccc(Cl)cc1Cl)C1CCCC1	-118*
CCCC(=O)c1ccc(N2CCCCCC2)c(F)c1	-137*
CCCN1CCc2c(sc(NC(=S)NC(=O)c3ccccc3)c2C#N)C1	-140*
Cn1cc(CCNC(=O)c2ccc3nc(Cc4ccccc4F)oc3c2)cn1	-116*
Cc1ccc(S(=O)(=O)CCC(=O)N(CCCN2CCOCC2)c2nc3ccccc3s2)cc1	-119*
COCC(C)n1c(SCc2cc(=O)n3cc(C)ccc3n2)nc2ccccc2c1=O (centres undefined)	64
CCOC(=O)c1sc(NC(=O)c2ccc(Br)o2)cc1C	-236*
O=C(Nc1ccc(Cl)c(Cl)c1)c1ccc(Cl)c(Cl)c1	-102*
O=C(Oc1ccc(Cl)cc1)N1CCCCC1	-110*
O=C(Nc1nc2ccc(F)cc2s1)c1ccc(N2CCCC2=O)cc1	-155*
CC1CCc2onc(C(=O)NCc3ccco3)c2C1 (centres undefined)	-64*
Cc1ccc(C(=O)NC2=NCCS2)cc1	-118*
Cc1ccc(C)c(NC(=S)c2ccccn2)c1	-114*
CCOc1ccccc1NC(=O)c1cc2ccccc2oc1=O	-95*
Oc1csc(Cc2nc(-c3ccc(-c4ccccc4)cc3)cs2)n1	-112*
S=C(NCCc1ccccn1)NC1CC2CCC1C2 (centres undefined)	-62*
Cc1cc(C(=O)NC2CCCc3c2cnn3-c2cccc(C)c2C)no1 (centres undefined)	-118*
Cc1ccc(OCc2nc(-c3ccccn3)no2)cc1	-64*
COc1ccc(S(=O)(=O)N2Cc3ccccc3CC2C(=O)Nc2nccs2)cc1 (centres undefined)	-158*
CCCCC(=O)Nc1cnc(NC(=O)c2cccs2)cc1C	-127*
Brc1ccc(/C=N/Nc2ccccn2)cc1	-193*
CCC(=O)N1CCN(c2ccc(NC(=O)c3ccco3)cc2)CC1	-94*
CC(O)CNc1nc2sc3c(c2c(=O)n1Cc1ccco1)CCCCC3 (centres undefined)	-103*
SMILES	aSyn 5UTR act
Oc1c(C(Nc2cccc(C(F)(F)F)c2)c2ccncc2)ccc2cccnc12 (centres undefined)	82
C/C(=N\NC(=O)c1sccc1C)c1ccncc1	-108*
COc1ccccc1Cn1nnc2c(=O)[nH]c(C3CCN(C(=O)c4ccccc4Cl)CC3)nc21	60
CCOc1ccc2nc(NC(=O)NC3CCCCC3)sc2c1	-72*
COC(=O)c1c(NC(=O)c2ccccc2)sc2c1CC(C)(C)OC2	-69*
CCCCC(=O)Nc1cccc(-c2cn3ccccc3n2)c1	-78*
CC(=O)c1ccc(NC(=O)CN(c2c(C)cccc2C)S(C)(=O)=O)cc1	-131*
O=C(Nc1ccc(NC(=O)C2CC2)nc1)c1cccs1	-96*
Cc1cccc(C(=O)Nc2ccc(C(=O)c3ccccc3)cc2)c1	-106*
COc1cc(/C=N/NC(=O)CN2CCCCC2)ccc1OCc1ccc(Br)cc1	-154*
Cc1ccc(C(=O)Nc2ccccc2Sc2ccccc2)cc1	-62*
COc1cc2c(c(OC)c1OC)-c1ccc(OC)c(=O)cc1[C@@H](NC(C)=O)CC2	96
COCC(=O)Nc1c(C(=O)Nc2ccc3c(c2)OCCO3)oc2ccccc12	-72*
C/C(=N\NC(=O)c1c(Cl)cnn1C)c1ccc(NC(=O)c2ccc(Br)o2)cc1	-116*
O=C(Nc1ccc(OC(F)(F)F)cc1)c1ccc2nc[nH]c2c1	-64*
Cc1ccc(C(=O)N2CCc3ccccc32)cc1	-112*
Brc1ccc(-c2nc(-c3ccccc3)no2)o1	-141*
N/C(=N\c1nc2ccccc2o1)NC(=O)c1ccccc1	-194*
CCC(C)NS(=O)(=O)c1ccc(NC(=O)C(Sc2ccccc2)c2ccccc2)cc1 (centres undefined)	56
COC(=O)[C@@H](C)NC(=O)c1ccc2oc(CCc3ccccc3)nc2c1	-169*
COc1ccccc1Cn1c(/C=C/c2ccccc2)nc2ccccc21	-111*
O=c1[nH]c(Nc2ccccn2)cc2ccccc12	-112*
Cc1ccc(Nc2nnc(SCC(=O)Nc3cccnc3Cl)s2)cc1C	-109*
CN(C)CCN(C(=O)c1ccc2c(c1)OCCO2)c1nc2ccc(Cl)cc2s1	-159*
Cc1ccc(N2C(=O)c3ccccc3NC2C(C)Cc2ccc3c(c2)OCO3)cc1 (centres undefined)	-68*
SMILES	aSyn 5UTR act
Cc1cccc2nc3c(nc12)-c1ccccc1C3=O	-106*
Cc1ccc2c(c1)sc1nc(=O)n(-c3ccccc3)c(=O)n12	-68*
C(=N\Nc1ccccn1)/c1c[nH]c2ccccc12	-114*
CC(C)(C)OC(=O)N/N=C\c1ccc(OC(=O)c2ccco2)cc1	-84*
O=C(Nc1ccc2c(c1)OCO2)c1cc(-c2ccccc2Cl)on1	-143*
O=C(Nc1ccc2c(c1)oc1ccccc12)C1CC1	-138*
CCN(CCn1cccn1)C(=O)c1cc(COc2cc(C)ccc2C)on1	-79*
Cc1csc(NC(=O)c2cccc(C)c2C)n1	-155*
Cc1ccc(N/C=C/C(=O)c2ccccc2)cc1Br	-83*
O=C(c1cccs1)N1CCc2ccccc21	-157*
Cc1ccc(OCC(=O)O/N=C(\N)c2ccccn2)cc1C	-99*
O=C(c1ccc(-c2ccc(Cl)cc2Cl)o1)N1CCOCC1	-104*
COc1ccc(N2CCN(C(=O)CSc3ncccc3-c3nc4ccccc4[nH]3)CC2)cc1	-114*
Cc1ccc(-c2csc(NC(=S)NC(=O)c3cc4ccccc4o3)n2)cc1	-66*
COc1ccc(CNc2nc(-c3ccccc3)nn2C(=O)c2ccc([N+](=O)[O-])cc2)cc1	-120*
Fc1ccc(-c2cnn3c(-c4ccncc4)ccnc23)cc1	-69*
COc1ccc(Cl)cc1NC(=O)C1COc2ccccc2O1 (centres undefined)	-65*
CC(=O)c1sc(NC(=O)c2ccc(F)c(F)c2)nc1C	-159*
COCCCC1CCN(C(=O)C2CCC(=O)N(CCc3ccccc3)C2)CC1 (centres undefined)	-74*
C=CCn1c(SCC(=O)c2[nH]c(C)c(C(=O)OC)c2C)nc2scc(-c3ccc(OC)c(OC)c3)c2c1=O	61
CC(C)Cc1cc(C(=O)NCc2cccs2)no1	-164*
